Sampled rows, rich in hits. Any-hit rate of the full collection: about 5.7%.
HT1080NT lethal: kills 2HG-producing HT-1080-NT fibrosarcoma cells; hit rate 1.6% among 360,000; Potency, µM (top dose mostly 46.1 µM), most hits filed as cytotoxic; HT-1080-NT fibrosarcoma viability, CellTiter-Glo ATP luminescence, 48 h;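 note: NT is the 2HG producing partner of a matched IDH1 knockdown line; nearly all actives have a fitted effect of over 55% in size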
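Fibrosarcoma NT cells, 750 per well in 5% FBS RPMI, were exposed to compound for 48 hours. Viability: CellTiter-Glo luminescence.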
KB-3-1 cytotox: kills parental KB-3-1 adenocarcinoma cells. KB-3-1 viability, CellTiter-Glo ATP luminescence, 72 h. Potency, µM (highest dose often 46.1 µM), usual class: cytotoxic. hit rate 1.4% among 400,000. AID 1347075; note: nearly all actives have a fitted effect of over 60% in size
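Here the drug-naive KB-3-1 line serves as comparator for MDR sub-line selectivity; cells received compound titrations, 72 h at 37 °C, then CellTiter-Glo readout.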
KB-V1 MDR tox: KB-V1 MDR subline cytotoxicity; KB-V1 MDR cells viability, CellTiter-Glo, 72 h; Potency, µM (highest dose often 46.1 µM), most hits filed as cytotoxic; hit rate 3.4% among 400,000; AID 1347076; note: nearly all actives have a fitted effect of over 60% in size
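Drug-selected KB-V1 cells, grown in DMEM lacking phenol red with 10% FBS, receive compound titrations; after three days at 37 degrees C, surviving cell ATP is quantified by CellTiter-Glo luminescence and responses normalized and curve-fitted.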
HT1080 IDH1KD tx: HT-1080 IDH1 knockdown cell toxicity (counter line). Potency, µM (doses to about 46.1 µM), hits mostly cytotoxic. hit rate 2% among 360,000. HT-1080 IDH1 knockdown viability, ATP luminescence, 48 h
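Assay cells: HT-1080 with IDH1 knockdown, 750 per well, RPMI/5% FBS. Exposure: 48 h at 37 °C following 2 h pre-incubation. Read: CellTiter-Glo luminescence; fitted concentration-response, curve class assigned.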
A number is an active result; n = inactive; u = inconclusive; x = no result shown; [ ] = dose if it differs, or a comment. Calls come from the whole dose curve; as a rule, active = well fitted curve in the direction sought with a large enough effect; inconclusive = small, poorly fitted or top-dose-only effect, or another doubt; inactive = no such curve, though single readings can be large; an effect the other way counts as inactive or inconclusive.

SMILES	HT1080NT lethal	KB-3-1 cytotox	KB-V1 MDR tox	HT1080 IDH1KD tx
COc1ccc(Nc2nc3cc(Cl)c(Cl)cc3n3cnnc23)cc1Cl	x	n	n	x
CNc1ncnc(Sc2nc(N)nc3nc[nH]c23)c1[N+](=O)[O-]	2.9µM	u	1µM	1.3µM
COc1ccc2cc1Oc1ccc(cc1)C[C@H]1c3c(cc4c(c3Oc3cc5c(cc3OC)CCN(C)[C@@H]5C2)OCO4)CCN1C	16µM	u	u	21µM
CCOC(=O)CSc1nc2ccc(NC(=O)COc3ccc(F)cc3)cc2s1	x	n	n	x
Cc1cc2c(cc1C)N[C@]1(C[C@H]3CCCC(=O)N4CC[C@@H](C1)[C@@H]34)C(=Nc1ccccc1C)N2	x	n	n	x
CCC(C)(C)NC(=O)Cn1c(=O)ccc2cc(S(=O)(=O)N3CCC(C)CC3)ccc21	x	n	n	x
COc1ccc(C)cc1Nc1n[n+](-c2ccccc2)c(-c2c(OC)ccc3ccccc23)s1	u	18µM	u	u
CCc1cc(/C(Cc2ccccn2)=N\O)c(O)cc1O	u	n	n	13µM
COc1cc2ncnc(N3CCN(C(=O)Nc4ccc(Oc5ccccc5)cc4)CC3)c2cc1OC	x	n	n	x
CCOC(=O)c1c(-c2ccc(OC)cc2)nc2nonc2c1N	n	u	13µM	n
O=c1[nH]c(=O)n([C@H]2C[C@H](O)[C@@H](CO)O2)cc1C(F)(F)F	u	n	n	2.1µM
Cc1c(C(=O)Nc2ccccc2Cl)sc2ncnc(N(C)C3CCCCC3)c12	x	n	n	x
CC(=O)[C@@]1(O)Cc2c(O)c3c(c(O)c2[C@H](O[C@H]2C[C@H](N)[C@H](O)[C@H](C)O2)C1)C(=O)c1ccccc1C3=O	x	0.18µM	u	x
CCn1c(Cc2ccc(OC)cc2)nnc1SCC(=O)Nc1cccc(C(=O)OC)c1	n	n	5.17µM	n
COc1ccc(CNC(=O)c2sc(=O)n(Cc3cc(Cl)ccc3OC)c2C)cc1	n	n	u	n
COc1ccc(CCC(=O)Nc2cc(Cl)ccc2N2CCN(C)CC2)cc1	n	n	n	n
COc1cc(C=c2c3ccccc3n3c2cc(-c2ccccc2)[n+]3C)cc(OC)c1OC	n	u	u	u
CCOc1ccc2nc(C)cc(Nc3ccccc3OCC)c2c1	x	n	n	x
O=C(CCNS(=O)(=O)c1cccs1)N1CCN(c2cccc(Cl)c2)CC1	n	n	u	n
CC1(C)CC(N=c2cc(-c3ccccc3)oc3ccc(Cl)cc23)CC(C)(C)N1	7.31µM	20.6µM	u	16.4µM
CC(=O)Nc1cccc(C(=O)OC(C)C(=O)NCc2ccc3c(c2)OCO3)c1 (stereo unspecified)	n	n	n	n
COc1ccc(Nc2nc(N)c(C(=O)c3ccc(OC)cc3)s2)cc1	u	1.3µM	u	u
Cc1cccc(NC(=O)c2cn(-c3ccccc3)nc2-c2ccccc2)c1C	x	n	u	x
O=C(Nc1ccc(Cl)cn1)c1ccccc1SCc1ccccc1	n	n	n	n
COc1cccc(S(=O)(=O)Nc2ccc(C(=O)Nc3ccncc3)cc2)c1	n	u	20.6µM	n
SMILES	HT1080NT lethal	KB-3-1 cytotox	KB-V1 MDR tox	HT1080 IDH1KD tx
CC(O)COCC1OC2OC3C(COCC(C)O)OC(OC4C(COCC(C)O)OC(OC5C(COCC(C)O)OC(OC6C(COCC(C)O)OC(OC7C(COCC(C)O)OC(OC8C(COCC(C)O)OC(OC1C(OCC(C)O)C2OCC(C)O)C(OCC(C)O)C8OCC(C)O)C(OCC(C)O)C7OCC(C)O)C(OCC(C)O)C6OCC(C)O)C(OCC(C)O)C5OCC(C)O)C(OCC(C)O)C4OCC(C)O)C(OCC(C)O)C3OCC(C)O (stereo unspecified)	x	n	n	x
COc1ccc(-n2nc(C(=O)NCCc3cccc(C)c3)c3c4ccccc4n(C)c3c2=O)cc1Cl	x	n	n	x
COc1ccc([N+](=O)[O-])cc1NC(=O)C(C)NNC(=O)c1cccc([N+](=O)[O-])c1 (stereo unspecified)	n	n	18.4µM	n
COc1cc(C=C2CCCC(=Cc3ccc(OCC4CO4)c(OC)c3)C2=O)ccc1OCC1CO1 (stereo unspecified)	16.4µM	u	u	u
COCCOC(=O)C1=C(C)NC(SCC(=O)NC(C)(C)C)=C(C#N)C1c1ccco1 (stereo unspecified)	n	n	u	n
Cc1onc(-c2c(Cl)cccc2Cl)c1C(=O)N1CCCc2ccccc21	n	n	n	n
COc1cccc(-c2c(-c3ccccc3OC)ncn2Cc2cccc(-c3ccccc3)c2)c1	u	u	13µM	u
O=C(Cc1n[nH]c(=O)c2ccccc12)OCC(=O)c1ccc(F)cc1	n	n	n	n
CC(C)CCn1c(Sc2nc3ccccc3o2)nc2c1c(=O)[nH]c(=O)n2C	n	n	14.6µM	n
COc1ccc(-n2c(=O)c3c(c4cc(OC)ccc4n3C)n(Cc3ccc(F)cc3Cl)c2=O)cc1	x	n	n	x
CCN1/C(=C\c2ccc3cc(C)ccc3[n+]2CC)Sc2cc(C)c(C)cc21	16µM	u	n	x
O=C(c1ccccc1Oc1ccc(C(F)(F)F)cc1[N+](=O)[O-])N1CCOCC1	n	n	n	n
O=C(C1CC1)N1CCc2cc(Br)cc(S(=O)(=O)N3CCN(c4cccc(C(F)(F)F)c4)CC3)c21	x	n	u	x
CCOCCn1c(SCc2ccccc2)nc2c1c(=O)[nH]c(=O)n2C	n	n	n	n
O=C(Cc1n[nH]c(=O)c2ccccc12)OCC(=O)c1ccc2c(c1)OCCO2	u	1.5µM	u	8.2µM
COC(=O)C1=C(C(=O)OC)C(C(=O)OC)N2C=CC=CC2=C1C(=O)OC (stereo unspecified)	n	n	n	n
COC(=O)c1[nH]c2ccc(Cl)cc2c1NC(=O)c1ccccc1[N+](=O)[O-]	n	n	n	n
Cc1ccc(-n2ncc(C(=O)Nc3ccc(Cl)cc3)c2C2CCNCC2)cc1C	21µM	n	n	u
COC(=O)c1[nH]c2ccc(C)cc2c1NC(=O)c1ccccc1[N+](=O)[O-]	n	n	16.4µM	n
COc1cc(CNCCc2ccc(S(N)(=O)=O)cc2)ccc1OCc1ccc(Cl)cc1	n[9.24 µM]	u	u	12.6µM
Cn1nc(C(=O)Nc2cccc(C(F)(F)F)c2)c2ccccc2c1=O	n	n	8.2µM	n
CCN(Cc1ccccc1)C(=O)c1ccc(CNS(=O)(=O)c2ccc(C)cc2)cc1	n	n	18.4µM	n
COc1ccccc1CNC(=O)CCCCn1c(=O)c2ccccc2n(Cc2ccccc2F)c1=O	x	n	n	x
CCCCCCn1c(SCC(C)C)nc2c1c(=O)[nH]c(=O)n2C	n	u	10.3µM	n
O=C(/C=C/c1ccccc1)N1CCC(c2ccccc2)C1 (stereo unspecified)	n	n	21µM	n
SMILES	HT1080NT lethal	KB-3-1 cytotox	KB-V1 MDR tox	HT1080 IDH1KD tx
O=C(Nc1ccc(S(=O)(=O)NC2=NCCCCC2)cc1)c1ccccc1Cl	n	n	n	n
Cc1ccc(C(=O)O/N=C(\N)c2ccccn2)c(Cl)c1	16.4µM	u	u	u
COc1ccc(C(C)=O)cc1COC(=O)Cc1n[nH]c(=O)c2ccccc12	n	n	13µM	n
CC(C)C[C@@H](CN1CCC[C@@H]1CN1C(=S)NC[C@@H]1Cc1ccccc1)N1C[C@H](Cc2ccc(O)cc2)N(CC2CCCCC2)C1=S	n	n	n	n
COc1ccc(C(=O)c2sc(NC(C)C)nc2N)cc1OC	u	u	u	n[9.24 µM]
COCCn1ccc2c(OCC(=O)Nc3cc(OC)ccc3OC)cccc2c1=O	n	n	u	n
CSC1=C(C#N)C(C)C2=C(CC(C)(C)CC2=O)N1 (stereo unspecified)	n	u	23µM	n
CC1CC(C)CN(C(=O)c2ccc(NC(=O)c3ccc(=O)[nH]c3)cc2)C1 (stereo unspecified)	n	n	n	n
O=C(CSc1ccccc1)NCc1ccc2c(c1)CCN2C(=O)c1ccc(F)cc1	x	n	n	x
CCOC(=O)c1c(S(=O)(=O)N2CCCC(C(=O)N3CCN(c4ccc(F)cc4)CC3)C2)c(C)n(C)c1C (stereo unspecified)	x	n	n	x
O=C(c1ccc2c(c1)CCN2S(=O)(=O)c1ccc(Cl)cc1)N1CCN(c2ccccc2F)CC1	x	n	n	x
CNS(=O)(=O)c1cccc(C(=O)OCc2cc(Cl)cc3c2OCOC3)c1	n	n	18µM	n
